According to PubChem BioAssay AID1159580 (chemical genetic matrix, 2015):
Several values for one entry are separate records, joined by “and”; a condition that tells them apart may be missing. Identical values can stand only once. In all, about 5,500 compounds went through this assay and about 2,000 (36%) were called active. About 18% were inconclusive and are not listed. Cut-off read from the data, not from the text of the source: active = normalized growth mostly below about 0.91 (no sharp cut-off); inconclusive = no clear call, values can overlap the other calls; inactive = mostly above about 0.92. The list shows a part of the results.

Experiment: chemical genetic growth profiling, strain panel (AID 1159580);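 note: tested at 20 µM; growth read once vehicle control cultures reached saturation at 30 °C; 1 = growth at the plate median or of vehicle wells; lower values mean less growth of the strain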
Conditions: S. cerevisiae deletion strains, growth OD

Measured: normalized growth

S=c1[nH]c2ccccc2s1
0.99 (inactive) and 0.818 (active): locus YJL095W, strain BCK1, stronger effect = lower value
1 (inactive) and 0.821 (active): locus YHR030C, strain SLT2, stronger effect = lower value
inactive: locus YAL013W, strain DEP1, stronger effect = lower value 1 | locus YAL021C, strain ccr4, stronger effect = lower value 0.941 | locus YAL030W, strain snc1, stronger effect = lower value 0.992 | locus YBL061C, strain skt5, stronger effect = lower value 0.986 | locus YBR009C, strain hhf1, stronger effect = lower value 0.972 | locus YBR021W, strain FUR4, stronger effect = lower value 1.06 | locus YBR023C, strain chs3, stronger effect = lower value 1.01 | locus YBR171W, strain sec66, stronger effect = lower value 0.965 | locus YBR229C, strain ROT2, stronger effect = lower value 0.989 | locus YBR231C, strain swc5, stronger effect = lower value 0.946 | locus YBR279W, strain paf1, stronger effect = lower value 0.982 | locus YCL011C, strain gbp2, stronger effect = lower value 0.966 | locus YCL016C, strain dcc1, stronger effect = lower value 1.02 | locus YCL029C, strain bik1, stronger effect = lower value 0.989 | locus YCL069W, strain vba3, stronger effect = lower value 0.983 | locus YCR088W, strain abp1, stronger effect = lower value 0.981 | locus YDL005C, strain med2, stronger effect = lower value 0.996 | locus YDL035C, strain GPR1, stronger effect = lower value 0.948 | locus YDL040C, strain nat1, stronger effect = lower value 0.983 | locus YDL074C, strain BRE1, stronger effect = lower value 0.975 | locus YDL101C, strain DUN1, stronger effect = lower value 0.99 | locus YDL134C, strain PPH21, stronger effect = lower value 0.985 | locus YDL185W, strain tfp1, stronger effect = lower value 0.979 | locus YDL192W, strain arf1, stronger effect = lower value 0.985 | locus YDR001C, strain nth1, stronger effect = lower value 0.992 | locus YDR069C, strain doa4, stronger effect = lower value 0.951 | locus YDR101C, strain arx1, stronger effect = lower value 1.01 | locus YDR150W, strain NUM1, stronger effect = lower value 0.986 | locus YDR159W, strain sac3, stronger effect = lower value 0.992 | locus YDR162C, strain NBP2, stronger effect = lower value 0.986 | locus YDR297W, strain sur2, stronger effect = lower value 0.97 | locus YDR318W, strain mcm21, stronger effect = lower value 0.996 | locus YDR334W, strain swr1, stronger effect = lower value 0.972 | locus YDR335W, strain msn5, stronger effect = lower value 0.984 | locus YDR388W, stronger effect = lower value 0.987 | locus YDR392W, strain spt3, stronger effect = lower value 0.879 | locus YDR502C, strain sam2, stronger effect = lower value 1 | locus YEL003W, strain gim4, stronger effect = lower value 0.952 | locus YEL037C, strain rad23, stronger effect = lower value 0.975 | locus YEL061C, strain CIN8 (second series), stronger effect = lower value 0.973 | locus YEL061C, strain CIN8, stronger effect = lower value 1.01 | locus YER015W, strain faa2, stronger effect = lower value 0.965 | locus YER016W, strain bim1, stronger effect = lower value 0.987 | locus YER110C, stronger effect = lower value 0.998 | locus YER111C, strain swi4, stronger effect = lower value 0.979 | locus YER155C, strain BEM2 (second series), stronger effect = lower value 0.986 | locus YER155C, strain BEM2, stronger effect = lower value 0.986 | locus YER167W, strain BCK2, stronger effect = lower value 1.02 | locus YFR010W, strain ubp6, stronger effect = lower value 0.95 | locus YGL078C, strain dbp3, stronger effect = lower value 1.02 | locus YGL086W, strain mad1, stronger effect = lower value 0.965 | locus YGL167C, strain pmr1, stronger effect = lower value 0.995 | locus YGL173C, strain kem1, stronger effect = lower value 0.91 | locus YGL227W, strain vid30, stronger effect = lower value 0.996 | locus YGL240W, strain doc1, stronger effect = lower value 0.923 | locus YGL248W, strain PDE1, stronger effect = lower value 0.991 | locus YGL253W, strain hxk2, stronger effect = lower value 0.938 | locus YGR078C, strain PAC10, stronger effect = lower value 0.958 | locus YGR135W, strain pre9, stronger effect = lower value 0.964 | locus YHR013C, strain ard1, stronger effect = lower value 1.02 | locus YHR079C, strain IRE1 (second series), stronger effect = lower value 1.01 | locus YHR094C, strain hxt1, stronger effect = lower value 1.02 | locus YHR129C, strain ARP1, stronger effect = lower value 0.992 | locus YHR142W, strain chs7, stronger effect = lower value 1.01 | locus YHR200W, strain rpn10, stronger effect = lower value 1.01 | locus YIL066C, strain RNR3, stronger effect = lower value 0.986 | locus YIL073C, strain SPO22, stronger effect = lower value 0.844 | locus YIL125W, strain kgd1, stronger effect = lower value 1.01 | locus YIR030C, strain dcg1, stronger effect = lower value 1.01 | locus YJL092W, strain hpr5, stronger effect = lower value 0.984 | locus YJL095W, strain BCK1 (second series), stronger effect = lower value 0.975 | locus YJL115W, strain asf1, stronger effect = lower value 0.983 | locus YJL129C, strain trk1, stronger effect = lower value 0.966 | locus YJL134W, strain LCB3, stronger effect = lower value 1 | locus YJL154C, strain vps35, stronger effect = lower value 0.983 | locus YJL164C, strain tpk1, stronger effect = lower value 1 | locus YJL166W, strain qcr8, stronger effect = lower value 0.962 | locus YJL168C, strain set2, stronger effect = lower value 0.996 | locus YJL187C, strain SWE1 (second series), stronger effect = lower value 0.964 | locus YJR043C, strain POL32, stronger effect = lower value 1 | locus YJR075W, strain HOC1, stronger effect = lower value 1.02
active: locus YAL026C, strain drs2, stronger effect = lower value 0.891 | locus YDR137W, strain rgp1, stronger effect = lower value 0.808 | locus YDR195W, strain ref2 1.18 [resistant] | locus YGR229C, strain SMI1, stronger effect = lower value 0.804 | locus YGR252W, strain gcn5, stronger effect = lower value 0.691 | locus YHR027C, strain rpn1, stronger effect = lower value 0.903 | locus YHR079C, strain IRE1, stronger effect = lower value 0.78 | locus YJR066W, strain TOR1, stronger effect = lower value 0.732
